HIF-2a inh = inhibitors of HIF-2a | 786-0 RCC cells HIF-2a reporter, luciferase luminescence, overnight | inhibition, % at 18.8 µM | 360,000 compounds, 0.72% hits | AID 624352;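 active = inhibition of the luminescence signal of 40% or more relative to plate controls, in a single-dose primary screen at 18.75 µM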
HSP90 refold inh = HSP90 refolding inhibition in rabbit reticulocyte lysate | AID 1789 | luciferase refolding luminescence, 3 h | inhibition, % at 5.6 µM | 290,000 compounds, 0.91% hits;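 active = inhibition above the screen-wide mean plus 3 SD, computed separately per campaign, cut at about 16% in these data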;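 also: 0% = DMSO wells and 100% = 60 µM geldanamycin wells; inhibitors lower the luminescence because luciferase stays unfolded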
TROY NFkB inh = TROY signaling inhibition | Q293 LMP1-TROYcd NF-kB luciferase reporter, 4 h | 360,000 compounds, 0.98% hits | inhibition, % at 10 µM;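 active = compounds whose plate-normalised and pattern-corrected inhibition of the luciferase reporter signal at the single screening dose is 50% or more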
aSyn UTR inh = 5' untranslated region of α-synuclein, MLPCN primary screen | alpha-synuclein 5'UTR reporter, inhibitor activity | inhibition, % (tested at 7.5 µM) | 300,000 compounds, 0.82% hits; in the data active = inhibition above about 60%;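 also: H4 neuroglioblastoma cells stably carrying SNCA 5'UTR luciferase fusion; 0% = DMSO wells and 100% = positive control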
TWEAK-Fn14 inh = TWEAK-Fn14 signaling inhibition; TWEAK-stimulated Fn14 reporter cells, luciferase luminescence, 8 h; inhibition, % at 10 µM; 360,000 compounds, 2% hits; in the data active = inhibition above about 50%
C8 TRAIL sens = sensitizes caspase-8 expressing cells to TRAIL; 360,000 compounds, 1% hits; inhibition (viability loss, TRAIL sensitization), % at 10 µM; NB7+C8 cells + TRAIL, ATPlite viability luminescence; AID 624354;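 active = compounds causing at least 50% loss of cell viability in the single-dose screen, relative to plate controls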
Mdm2-MdmX confirm = confirmation of inhibitors of human Mdm2/MdmX interaction, set 2 | shares compounds with HIF-2a inh | SaOS-2 split-luciferase Mdm2/MdmX complementation, luminescence | inhibition, % at 8 µM | 740 compounds, 99% hits | AID 504601;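 active = mean inhibition of the luminescence signal across two replicates at or above 26 percent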
Target sequence (O15151 whole entry, looked up): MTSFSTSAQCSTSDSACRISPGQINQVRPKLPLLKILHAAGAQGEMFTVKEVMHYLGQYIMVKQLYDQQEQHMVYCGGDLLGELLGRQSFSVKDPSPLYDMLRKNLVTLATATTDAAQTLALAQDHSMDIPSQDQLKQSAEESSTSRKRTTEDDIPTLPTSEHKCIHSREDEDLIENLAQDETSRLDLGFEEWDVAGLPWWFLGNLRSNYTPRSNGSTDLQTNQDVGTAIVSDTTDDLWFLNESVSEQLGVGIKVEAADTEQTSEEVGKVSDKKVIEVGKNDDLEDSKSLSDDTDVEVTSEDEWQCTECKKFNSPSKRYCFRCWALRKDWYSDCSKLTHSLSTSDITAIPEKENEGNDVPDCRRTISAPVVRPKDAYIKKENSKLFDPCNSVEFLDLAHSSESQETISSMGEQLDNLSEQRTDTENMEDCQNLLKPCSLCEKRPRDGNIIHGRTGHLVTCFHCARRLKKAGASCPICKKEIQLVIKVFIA
Target sequence (Q00987 whole entry, looked up): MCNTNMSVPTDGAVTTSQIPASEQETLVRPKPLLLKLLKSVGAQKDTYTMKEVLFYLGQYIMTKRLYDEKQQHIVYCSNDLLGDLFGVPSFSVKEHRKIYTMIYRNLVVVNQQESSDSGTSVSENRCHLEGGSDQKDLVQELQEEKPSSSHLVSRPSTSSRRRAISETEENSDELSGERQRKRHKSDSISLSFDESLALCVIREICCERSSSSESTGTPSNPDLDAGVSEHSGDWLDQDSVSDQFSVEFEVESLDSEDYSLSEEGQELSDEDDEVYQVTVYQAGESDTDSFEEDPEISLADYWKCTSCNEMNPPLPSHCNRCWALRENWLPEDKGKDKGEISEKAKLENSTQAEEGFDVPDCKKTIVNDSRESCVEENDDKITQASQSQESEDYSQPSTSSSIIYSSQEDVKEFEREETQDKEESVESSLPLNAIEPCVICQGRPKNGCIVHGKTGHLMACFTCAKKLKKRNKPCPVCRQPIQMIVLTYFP
HIF-2a inh conf = HIF-2a inhibition, single concentration confirmation; shares compounds with HIF-2a inh; 786-0 RCC cells, HIF-2a luciferase reporter luminescence, overnight; inhibition, % at 18.8 µM; 1,800 compounds, 56% hits; AID 651580;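 active = mean inhibition across four replicates of at least 40 percent at the single tested concentration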
HIF-1a cs = HIF-1a inhibition counter-screen for HIF-2a hits | shares compounds with HIF-2a inh | MiaPaCa-2 HIF-1a luciferase reporter, desferoxamine, overnight | inhibition, % at 18.8 µM | 1,800 compounds, 72% hits;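 active = mean inhibition of the reporter signal across four replicates at the single tested dose of 50% or more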
* hit, by the source's call; . = no result given. Only some compounds are listed: those with a hit (about 3.9% of all), similar ones and a draw of the others.

SMILES	HIF-2a inh	HSP90 refold inh	TROY NFkB inh	aSyn UTR inh	TWEAK-Fn14 inh	C8 TRAIL sens	HIF-2a inh conf	HIF-1a cs	others
CCN1CSC(=S)N(Cc2ccc(OC)cc2)C1	67*	-2	-20	-36	5	3	-1	42
Cn1nc(C(C)(C)C)cc1C(=O)N1CCCCC1c1cc(C(=O)Nc2ccc(F)c(Cl)c2)no1 (stereo not drawn)	6	.	33	.	31	16	.	.
CC(=O)Nc1ccc(N/C=C/C(=O)c2ccc(Cl)cc2)cc1	-145	4	-43	-54	-32	13	.	.
COc1ccc(C(=O)/C=C2/C(=O)Nc3ccccc32)cc1OC	40*	2	8	-9	-12	23	42*	44
O=C(c1ccc(Br)c(S(=O)(=O)N2CCOCC2)c1)N1CCN(C/C=C/c2ccccc2)CC1	-3	.	13	.	10	4	.	.
Cc1oc(-c2cc(Cl)cc(Cl)c2)cc1C(=O)NCCc1ccccc1	4	-5	23	-12	-7	1	.	.
COc1ccc(NS(=O)(=O)c2cc(NC(=O)c3ccc(F)cc3)ccc2OC)cc1	17	-4	10	18	23	-4	.	.
[O-]/C(=C(\C(=S)Nc1cccc2ccccc12)[n+]1ccccc1)c1ccc2c(c1)OCCO2	70*	9	84*	38	104*	7	-40	34
Cc1ccc(Cn2ncc3c(N4CCN(CCc5ccccc5)CC4)ncnc32)cc1	2	2	38	6	30	33	.	.
COC(=O)[C@]1(C)N[C@H](CN(C)C(=O)C2CCCCC2)[C@@H]2C(=O)N(C)C(=O)[C@@H]21	11	.	8	.	1	1	.	.
CC(C)(C)c1cc(/C=N/O)cc(C(C)(C)C)c1O	43*	-4	37	-5	54*	1	26	49
COc1cc2cnc(-c3ccccc3)cc2cc1OC	-200	.	-55	.	-32	7	.	.
COc1cccc(NC(=S)/C(=C(\[O-])c2ccc(OC(F)F)cc2)[n+]2ccccc2)c1	-120	2	-48	-66	32	10	.	.
CSCCC(C(=O)NC(C)(C)C)n1c(-c2cccc(NC(C)=O)c2)nc2ccccc21 (stereo not drawn)	-65	.	.	.	.	9	.	.
COc1ccc(-c2cc3c(=O)n(CC(=O)NCCCN4CCC(N5CCCCC5)CC4)nc(C)n3n2)cc1	1	3	-4	9	-18	21	.	.	Mdm2-MdmX confirm=73*
COc1ccc(C2=NN(C(=O)COC(=O)c3ccc(S(C)(=O)=O)c([N+](=O)[O-])c3)C(c3ccco3)C2)cc1 (stereo not drawn)	61*	.	16	.	69*	90*	7	103*	Mdm2-MdmX confirm=103*
Cc1cccc(C)c1C(O)c1ncc(-c2cccc(F)c2)[nH]1 (stereo not drawn)	5	.	-9	.	1	-10	.	.
COc1ccc(C(=O)/C=C2/C(=O)Nc3ccccc32)c(OC)c1	91*	7	38	-44	-4	28	64*	88*
COc1ccc(C(=O)/C=C/C(=O)N(Cc2ccccc2)C(C(=O)NC2CCCCC2)c2ccncc2)c(O)c1 (stereo not drawn)	40*	3	5	22	10	-5	5	48
CC1=CC(C)(C)Nc2ccc(OC(=O)CCN3C(=O)c4ccccc4C3=O)cc21	91*	1	26	24	96*	21	89*	95*
CCCOP(=O)(OCCC)C(NC(=O)C(C)(C)C)c1ccccc1 (stereo not drawn)	17	-1	9	13	-4	-2	.	.
CC(=O)c1cccc(OCC(=O)N(CCC2=CCCCC2)c2c(N)n(Cc3ccccc3)c(=O)[nH]c2=O)c1	10	.	-18	.	0	15	.	.
Cc1sc2ncnc(N3CCC(C(=O)Nc4cc(S(C)(=O)=O)ccc4Cl)CC3)c2c1C	41*	.	41	23	37	9	-1	74*
CC(=O)NC(C)(c1ccccc1)c1nc(-c2ccc(S(C)(=O)=O)cc2)cs1 (stereo not drawn)	13	.	0	.	4	-14	.	.
CN(/C=C/c1c([N+](=O)[O-])c(=O)n(C)c(=O)n1C)c1ccccc1	24	0	7	19	-12	26	.	.
SMILES	HIF-2a inh	HSP90 refold inh	TROY NFkB inh	aSyn UTR inh	TWEAK-Fn14 inh	C8 TRAIL sens	HIF-2a inh conf	HIF-1a cs	others
CCn1cc(Cl)c(C(=O)Nc2cccc(C(F)(F)F)c2)n1	-183	1	-53	-105	-25	-1	.	.
Cn1nnnc1Sc1ncnc2scc(-c3ccc(-c4ccccc4)cc3)c12	46*	.	4	.	78*	19	-26	101*
CCCS(=O)(=O)NC(=O)C1(C)CCN(C(=O)c2ccnc(Cl)c2)C1 (stereo not drawn)	5	.	-1	.	-6	-14	.	.
COC(=O)/C=C1\OC(C2CC2)c2ccccc21 (stereo not drawn)	12	.	.	.	.	-3	.	.
CCN(CC)c1ccc2c(c1)oc(=O)c1c(Cl)cc(=O)oc12	93*	6	-44	-30	76*	70*	.	.	Mdm2-MdmX confirm=103*
COc1ccc(-c2cc(C(=O)N3CCCCC3)c3ccccc3n2)cc1	-131	.	-28	-18	-32	31	.	.
CCN(CC)CCN(C(=O)c1ccc(Br)s1)c1nc2cc3c(cc2s1)OCO3	-10	-2	3	-16	-15	4	.	.
NC(N)=Nc1nc(-c2ccccc2)c2cc(F)ccc2n1	40*	7	5	5	-20	20	16	79*
CCCCN(CCCNC(=S)NCCCc1cnc[nH]1)c1ccc(Br)cn1	-1	.	19	.	-2	2	.	.
COc1ccc(-n2c(C)c(C(C)=O)c3cc(O)ccc32)cc1	13	-2	49	22	59*	-6	.	.	Mdm2-MdmX confirm=87*
CCOC(=O)[C@]12CCCC=C1N(CCC1=CCCCC1)C(=O)[C@H](CC(=O)NCCCN1CCCC1=O)C2	-11	.	.	.	.	-11	.	.
CN(C)c1cccc(C(=O)OCC(=O)NC(=O)NCc2ccccc2)c1	-1	.	-10	.	-10	-3	.	.
C1=CC2=NC34CCCCC3CC3=C(CCCC3)N4C2=CC1=NC1CCCCC1 (stereo not drawn)	17	.	-7	-24	23	22	.	.	Mdm2-MdmX confirm=52*
COc1ccc(-c2nn(-c3ccccc3)cc2/C=N/n2cnnc2)cc1OC	-4	4	-38	10	-4	-5	.	.
Cc1ccc(Cn2ncc3c(N4CCN(C)CC4)ncnc32)cc1	5	-4	-9	-10	13	14	.	.
CCC[C@H](CN[C@@H](CNC)[C@H](C)CC)NCCc1cc(C(F)(F)F)cc(C(F)(F)F)c1	12	1	-7	124*	-72	88*	.	.	Mdm2-MdmX confirm=103*
COc1ccc(NC(=S)NC(NC(=O)/C=C/c2ccccc2)C(Cl)(Cl)Cl)cc1 (stereo not drawn)	66*	2	43	-15	17	19	8	30
